# Compounds with a hit are over-represented: about 3.4% of the library has one in this group of screens.
# RGS12 GoLoco inh = blocks human Gai1 binding to RGS12 GoLoco peptide, red readout | Gai1:RGS12 GoLoco peptide FP, rhodamine, 10 min | Potency, µM (doses to about 61.6 µM), inactives show at the highest dose activity, negative = inhibition, hits mostly inhibitors | 230,000 compounds, 0.44% hits; active means well fitted inhibition curve with a large enough effect, not every such curve was filed as active; inactive means no such curve, though single readings can be large or run the other way; further: nearly all actives have a fitted effect of over 30% in size
# Target sequence (P63096 whole entry, looked up): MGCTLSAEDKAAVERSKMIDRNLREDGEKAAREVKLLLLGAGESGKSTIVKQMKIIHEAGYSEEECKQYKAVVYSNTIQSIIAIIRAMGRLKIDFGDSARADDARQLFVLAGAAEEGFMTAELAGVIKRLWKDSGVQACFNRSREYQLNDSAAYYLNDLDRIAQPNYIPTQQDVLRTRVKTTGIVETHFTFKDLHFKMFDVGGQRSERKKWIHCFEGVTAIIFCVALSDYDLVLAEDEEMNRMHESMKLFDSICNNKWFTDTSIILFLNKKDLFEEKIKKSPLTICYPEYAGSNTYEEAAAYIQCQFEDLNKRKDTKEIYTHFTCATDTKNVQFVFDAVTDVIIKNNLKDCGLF
# Tau fluor cs = counter-screen for tau fibril formation inhibitors | AID 1463 | 280,000 compounds, 0.93% hits | tau K18 P301L Alexa594 fluorescence, heparin fibrillization | Potency, µM (doses to about 57.7 µM), for inactives: top-dose activity change, negative = decrease; further: nearly all actives have a fitted effect of over 55% in size
#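 Human K18 P301L tau (15 uM unlabeled plus 0.24 uM Alexa 594-labeled, final) in 100 mM sodium acetate pH 7 was mixed with compound and 20 uM heparin and incubated 6 hr at 37 C.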
# Tau fibril FP = blocks human tau fibril formation measured by polarization; P10636; K18 P301L tau heparin fibrillization, Alexa594 FP, 6 h; Potency, µM (titrated, usually from 57.7 µM), without a hit: top-dose activity, negative = inhibition, hits mostly inhibitors; 280,000 compounds, 0.39% hits; further: nearly all actives have a fitted effect of over 55% in size
#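 Human tau K18 […] P301L fragment, 15 uM unlabeled plus 0.24 uM Alexa 594-labeled tau (final), with compound and 20 uM heparin in 100 mM sodium acetate pH 7; 6 hr at 37 C, then Alexa 594 FP read.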
# KDM4E inh = inhibitors of human JMJD2E histone demethylase; 230,000 compounds, 1.6% hits; Potency, µM (doses to about 57.1 µM), without a hit: at the highest dose activity change, negative = inhibition, actives largely listed as inhibitors; JMJD2E catalytic domain, FDH-coupled NADH fluorescence (FDH is formaldehyde dehydrogenase); B2RXH2; active means well fitted inhibition curve with a large enough effect, not every such curve was filed as active; inconclusive means small, poorly fitted or top-dose-only effect, or another doubt; inactive means no such curve, though single readings can be large or run the other way;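 further: 0% = wells with enzyme and -100% = buffer wells without enzyme; nearly all actives have a fitted effect of over 50% in size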
# Target sequence (B2RXH2 1-337 limits assumed): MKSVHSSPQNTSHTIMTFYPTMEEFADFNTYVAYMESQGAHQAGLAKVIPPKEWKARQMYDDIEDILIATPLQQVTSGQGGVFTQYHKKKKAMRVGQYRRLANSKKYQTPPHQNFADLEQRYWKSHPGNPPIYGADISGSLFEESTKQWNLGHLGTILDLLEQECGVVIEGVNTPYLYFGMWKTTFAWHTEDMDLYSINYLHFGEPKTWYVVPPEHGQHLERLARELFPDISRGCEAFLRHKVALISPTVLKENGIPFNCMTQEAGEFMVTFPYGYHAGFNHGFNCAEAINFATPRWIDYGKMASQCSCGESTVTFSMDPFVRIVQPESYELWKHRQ
# Tau fibril ThT = blocks human tau fibril formation measured by thioflavin T; Potency, µM (series often up to 57.4 µM), for inactives: at the top dose activity, negative = inhibition, most hits filed as inhibitors; 270,000 compounds, 2.1% hits; AID 1460; P10636; recombinant tau K18 P301L (four-repeat tau fragment), heparin-induced fibrillization, ThT fluorescence; further: nearly all actives have a fitted effect of over 55% in size
#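 In this qHTS, human K18 P301L tau is incubated with compound and heparin for 6 hr at 37 C, and Thioflavin T fluorescence then reports fibril load.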
# Active calls of the source: *; ? = inconclusive; . = no result shown; [ ] = dose if it differs, or a comment. Unless noted, the call rests on the fitted dose curve; in most records, active means well fitted curve in the direction sought with a large enough effect; inconclusive means small, poorly fitted or top-dose-only effect, or another doubt; inactive means no such curve, though single readings can be large; an effect the other way counts as inactive or inconclusive. Unless noted, on the % scale 0 is the no-effect control and ±100 the full control effect; potency means the concentration at half of the fitted maximal effect.
SMILES,RGS12 GoLoco inh,Tau fluor cs,Tau fibril FP,KDM4E inh,Tau fibril ThT
CCC(=O)Nc1c(OC(=O)CC)ccc2c(C)cc(=O)oc12,8%,-6%,?,4µM*,-14%
Cc1cccc(-c2nc3scc(CCNC(=O)c4ccc(Br)o4)n3n2)c1,.,-16%,-3%,.,-14%
CCCn1cnc2cc(NCc3ccccc3OCC)ccc21,.,-17%,2%,.,?
Cc1ccc(NC(=O)C2CCCN(S(=O)(=O)c3cccc4cccnc34)C2)c(Br)c1 (centres undefined),.,-13%,2%,.,-10%
COC(CNC(=O)c1ccc2c3c(onc13)-c1ccccc1C2=O)OC,10µM*,16µM*[quencher],?,-22%,16µM*
CCCCCCN,28µM*,.,.,.,.
Cc1ccc2[nH]c3c(c2c1)CCc1cn[nH]c1-3,-11%,25µM*[quencher],?,?,13µM*
CC(=O)Nc1ccc(S(=O)(=O)N2CCN(c3nc(NC4CCCC4)c4ccccc4n3)CC2)cc1,-1%,14µM*[quencher],22µM*,?,-17%
O=C(O)c1ccccc1-c1ccccc1C(=O)c1ccccc1,5%[14.2 µM],.,.,.,.
COC(=O)c1ccc(-c2ccc(/C=N/NC(=O)Cc3nnc(N)s3)o2)cc1,16%,-16%,6%,?,7.9µM*
COc1ccc(-c2cc3ccc(O)c(CN4CCC(C)CC4)c3oc2=O)cc1,.,-16%,14%,.,22%
CCOc1ccc2c(c1)[N+](C)(C)C(C)(C)C=C2C,-4%,-1%,1%,-11%,-3%
Cc1cc(C)c(NC(=O)CSc2cn(CC(=O)N3CCOCC3)c3ccccc23)c(C)c1,.,-5%,0%,.,-3%
COc1ccccc1NS(=O)(=O)c1cccc(NC(=O)Nc2ccccc2)c1,9%,?,?,-1%,15%
CC1=CC(C)(C)N2C(=O)C(=O)c3cc(OC(=O)c4ccco4)cc1c32,7%,-28%,1%,-8%,13µM*
CCc1ccc(NS(=O)(=O)c2ccc3[nH]c4c(c3c2)CCCCCC4)cc1,.,?,?,.,18%
Cc1cc(NC(=O)c2cccs2)cc(-c2nc3cc(Cl)ccc3o2)c1O,.,-25%,?,.,-1%
O=C(COc1ccc2ccccc2c1)NC1CC(=O)N(c2ccccc2)C1 (centres undefined),.,-12%,-1%,.,-11%
O=S(=O)(c1cccc(-c2csc(-c3ccccc3)n2)c1)N1CCOCC1,-5%,?,-8%,-8%,?
O=[N+]([O-])c1ccc(NCCCO)c(S(=O)(=O)N2CCOCC2)c1,-4%,-4%,-8%,-1%,-7%
COc1ccc(/C=N/NC(=O)c2nn(-c3ccccc3)c(=O)c3c(N)scc23)cc1,21%,?,?,?,14µM*
Cc1ncsc1C(=O)N1N=C2/C(=C/c3ccccc3)CCCC2C1c1ccccc1 (centres undefined),3%,-3%,-2%,?,-12%
COc1ccc(/C=N/Nc2nc3ccccc3s2)cc1O,9%,13µM*[quencher],9%,-30%,13µM*
CC(C)C(=O)N1CCN(c2ccc(NC(=O)c3ccc(Br)o3)cc2)CC1,3%,-9%,1%,0%,?
Cc1ccc(Nc2nc(N)c([N+](=O)[O-])c(NCc3ccccc3)n2)cc1,-8%,?,?,0%,?
SMILES,RGS12 GoLoco inh,Tau fluor cs,Tau fibril FP,KDM4E inh,Tau fibril ThT
COc1ccc(OC)c(Nc2nc(-c3cccs3)cs2)c1,-5%,16µM*[quencher],4%,-7%,?
Cc1cccc(Nc2nc(N)c([N+](=O)[O-])c(NCc3ccco3)n2)c1,-1%,?,?,0%,?
CSc1cccc(NC(=O)Cn2ncn3c(cc4ccccc43)c2=O)c1,.,20µM*[quencher],-8%,.,-16%
O=C1/C(=C\c2cccs2)Sc2ccc3ccccc3c21,-12%,-22%,-2%,11%,1µM*
CN(C)S(=O)(=O)c1cccc(NC(=S)N/N=C/c2cc(Br)ccc2O)c1,4%,7.9µM*[quencher],?,10µM*,?
Cc1cc(/C=C2/NC(=O)N(Cc3ccccc3F)C2=O)c(C)n1C(C)C,7%,-25%,12%,18µM*,?
COc1ccc(CCNc2nc(-c3sc(N)nc3C)cs2)cc1OC,24%,?,?,-7%,14µM*
CCOC(=O)CSc1nc(N)c(C(=O)Nc2ccc(N(C)C)cc2)s1,-14%,?,7%,3%,16µM*
COc1ccc(N2CCN(CCCNC(=O)C3COc4ccc(OC)cc4C3)CC2)cc1 (centres undefined),.,-13%,-3%,.,-12%
O=c1c(Cl)c(O)c2cccc3c4ccccc4n1c23,-1%,?,?,?,14µM*
CCn1c2ccccc2c2cc(NC(=O)c3cccc(OC)c3)ccc21,13%,13µM*[quencher],10%,?,?
CC1(C)CCc2c([nH]c3ccccc3c2=O)O1,2%,8%,-7%,8%,3%
C=CCn1c(O)c(CN2CCCCC2)c(C)c(C#N)c1=O,164%,-25%,?,?,25µM*
COC(=O)[C@@H](N)CS,15%,-28%,?,?,14µM*
CC(O)CNc1nc2sc3c(c2c(=O)n1Cc1ccco1)CCCCC3 (centres undefined),11%,?,?,-19%,?
CCN(CC)c1ccc(C=N/C(C#N)=C(\N)C#N)cc1,280%,14%,?,-10%,2µM*
N[C@@H](Cc1ccc(O)cc1)C(=O)O,11%,-3%,-4%,.,-5%
CC1OC23CCCCC2C(C#N)(C(=N)O3)C1(C#N)C#N (centres undefined),-31%,-11%,-13%,?,-17%
O=C1CC(c2ccco2)CC(O)=C1C=NCC1NCCc2ccccc21 (centres undefined),5%,-14%,-7%,20µM*,?
O=C(Cn1c(=O)n(Cc2nc(-c3ccccc3)no2)c(=O)c2ccccc21)Nc1cccc(C(F)(F)F)c1,.,?,10µM*,.,19%
CC(C)(Oc1ccc(Cl)cc1)C(=O)Nc1ccc(-c2nc3ncccc3o2)cc1,.,-8%,-17%,.,-6%
O=C(N/N=C/c1ccc([N+](=O)[O-])o1)c1cc2c(ccc3ccccc32)o1,39%,?,-8%,?,1.1µM*
C=CCOc1c(Cl)cc(CNc2ccc(C)c(Cl)c2)cc1OC,7%,?,7%,-2%,?

# Source: PubChem BioAssay
